B1: design_488_244881a1-ba0c-4c08-ad9c-1f64cf93580a_631_dldesign_0_cycle1_af2pred (protein)
chain: GLRESTEKVLEVAGQLAAQTAATSPELGPQAAAVAEAGRARAEALIAAGDYEGAFAAANEAAAQLSRLAVQAAQAAAAA
B2: design_488_244881a1-ba0c-4c08-ad9c-1f64cf93580a_114_dldesign_0_cycle1_af2pred (protein)
chain: AAAALAGEVSAELVEIVGEAARVLGEAERLGDAEVVALAREARALANKALAALAAGDVEKAVEYAKKAREKLEEARRRLEEVKRR
B3: design_488_244881a1-ba0c-4c08-ad9c-1f64cf93580a_1386_dldesign_0_cycle1_af2pred (protein)
chain: DQARKATEAAAKALLAQVERLSEEAVKAAKEDPAEAKRYLEAAEALRDVIAGLADEEIAKEYAAKAKEIIEKARKEVEAYLAAK
B4: design_488_244881a1-ba0c-4c08-ad9c-1f64cf93580a_1178_dldesign_0_cycle1_af2pred (protein)
chain: SDAEKAESALKFLNTLEEIGIIAKKEYGPEFAQNMINSIENSSKIFAAAVSPEYAKKILEKAKEAIEKIKAA
B5: design_487_778f5c6d-c470-43b8-8f82-464af6177e08_2307_dldesign_0_cycle1_af2pred (protein)
chain: AAEAEEEAKKLAEEAAKLVAAVDPSIAEEVAKALELGNLAQVKTMLVLAQSAYESTDPAARALALANLRTVAAQAIARAA
B6: design_488_244881a1-ba0c-4c08-ad9c-1f64cf93580a_302_dldesign_0_cycle1_af2pred (protein)
chain: MMAEYEARARELFEKAAASDPETARKIGEEMVKLAKEDVEFGNVAALVAAQVAAESGSPVLRQIQAAIARTVIEQLA
B7: design_487_778f5c6d-c470-43b8-8f82-464af6177e08_1484_dldesign_0_cycle1_af2pred (protein)
chain: SRLEELRRRRDEYVAQLEVAIAELEELSKRAVTEEARRAAEEARALVEEGDKDPERGANIVGRALVQAQAALARARRLNEAA
B8: design_488_244881a1-ba0c-4c08-ad9c-1f64cf93580a_782_dldesign_0_cycle1_af2pred (protein)
chain: AAAQAARAYAVLKAHADAAAKRAAELAAEGAEGARAGAQLLAVVSDAAAGAAKAFPEYAAELNALAAAAAAAAAAAAAAAAAAEAAA
B9: design_487_778f5c6d-c470-43b8-8f82-464af6177e08_2029_dldesign_0_cycle1_af2pred (protein)
chain: ATAAEIAARMGAAIKRNALANMDEIAAELADDPELAAKRLAAVVENARKMLEAAGLTPEEVAALVAELEARADELVEANRA
B10: design_488_244881a1-ba0c-4c08-ad9c-1f64cf93580a_1220_dldesign_0_cycle1_af2pred (protein)
chain: DETEKKREEAKKEAEKLIEELEKAGKEVAAVPAASNMALATAKQGKKQLKEAEKLSPEEALKVYEAVKKSAEVALEIARATKAALAA
B11: design_487_778f5c6d-c470-43b8-8f82-464af6177e08_2394_dldesign_0_cycle1_af2pred (protein)
chain: AAEEAERIIEGNRQLGLAIAEGSASKEEMKAKVDEAVEKARKAVEEDPEKGPEYALELFTKTNKEIMLQALAELT
B12: design_488_244881a1-ba0c-4c08-ad9c-1f64cf93580a_642_dldesign_0_cycle1_af2pred (protein)
chain: AEAARKAALAVRTAAASFKAAADAGASAEAVKKLGEVMAQSVEAYDPEVGKEVKAKVEELAKLPDAKKAAAELAKFMEAKAKEVAAK
B13: design_488_244881a1-ba0c-4c08-ad9c-1f64cf93580a_765_dldesign_0_cycle1_af2pred (protein)
chain: AADVAQAKEYAKQAKEFAEQADPELAKEVGKEAEALVKEAEADPSKAAEYLNKVGQLYVQAAAAAMKKLA
B14: design_488_244881a1-ba0c-4c08-ad9c-1f64cf93580a_492_dldesign_0_cycle1_af2pred (protein)
chain: ATALLRSALAQAKSAIIAMKQDPEQGAQLAEGAALTAKAAGDEETAKKLEEAAKLAKEGKAEEAIKLLEEAAKELAKAI
B15: design_488_244881a1-ba0c-4c08-ad9c-1f64cf93580a_1131_dldesign_0_cycle1_af2pred (protein)
chain: DEASEKAEAAYNKAKALEAAGADPNDILAAYVDAMGYLSEAARAAREAGREEEAEKWQAKLKEAQKNATKAAKAAVAAARA
B16: design_488_244881a1-ba0c-4c08-ad9c-1f64cf93580a_165_dldesign_0_cycle1_af2pred (protein)
chain: MTPADQLIELARAIVEQAKASDPETAAVNAAGAEAAAGALRNYAAANPETGPKAEAAAKEAEAAAKAIKAAVAAAK
B17: design_487_778f5c6d-c470-43b8-8f82-464af6177e08_1892_dldesign_0_cycle1_af2pred (protein)
chain: AAQALLAQANAALGQLLDLAAEASASSPEEAARATAQMRETAAAAQAAAAAAAAQDPAIAPQAQAIAASAAALARNAEELVAAR
B18: design_488_244881a1-ba0c-4c08-ad9c-1f64cf93580a_362_dldesign_0_cycle1_af2pred (protein)
chain: AEEERRRAALAERARAVLQQAAAVGSQAAIADPSVSGTILDGLKEAYELLARGEVERALEVAEALLASAQATLAAL
B19: design_488_244881a1-ba0c-4c08-ad9c-1f64cf93580a_1393_dldesign_0_cycle1_af2pred (protein)
chain: SPADEVAARLNALLGAAIKALAADPAAGLALAEEARRLAEELAKKYPTPEVKRVAEAAKKMADAIGAAAQAQLAAAQA
B20: design_488_244881a1-ba0c-4c08-ad9c-1f64cf93580a_478_dldesign_0_cycle1_af2pred (protein)
chain: ITEAEAKELAEMVRTPETAPEAAARLEALGAASTPGQAAFFRAAAALARLAAEAPEEERPRYAEGVLKILQAAI
B21: design_488_244881a1-ba0c-4c08-ad9c-1f64cf93580a_578_dldesign_0_cycle1_af2pred (protein)
chain: GAAAAARRAAAFTLLEIARSLVAAGPQYAGSAIRTAAQALALVAPEYEEEVRAVGREEGAAAAVEYARELLA
B22: design_487_778f5c6d-c470-43b8-8f82-464af6177e08_2068_dldesign_0_cycle1_af2pred (protein)
chain: AAAEAAAAAEAQEKAKEAAEKAVENIDDPELAEKYAEEAGKALLAGADLEEVLTYANSLNPEVARLIARAYARLGAAAVRA
B23: design_488_244881a1-ba0c-4c08-ad9c-1f64cf93580a_123_dldesign_0_cycle1_af2pred (protein)
chain: GGEEEGEELLERGREAAEEIARLPLSETERLARLTGEALEYAREAARVAGGEKAREILTAISRAHAASVA
B24: design_488_244881a1-ba0c-4c08-ad9c-1f64cf93580a_688_dldesign_0_cycle1_af2pred (protein)
chain: DTARQALIASAQQARKQLEAAKALTPEEQARAAQAVLELARQLAESAEAAGDEEALALAREVAEAAEAAIKEAKAA
B25: design_488_244881a1-ba0c-4c08-ad9c-1f64cf93580a_204_dldesign_0_cycle1_af2pred (protein)
chain: LAATRAAANAVLTRASKLNLQAVADPALAEVAALANQAIALALAGLADPATLAADTAAAAAVLDQAEALAKLVA
B26: design_488_244881a1-ba0c-4c08-ad9c-1f64cf93580a_858_dldesign_0_cycle1_af2pred (protein)
chain: DEEREKLLAEAEKYLAAAVAAAKAAGVQGGQVRAIANSLAIALRTGNTAGAATLLTSLVATAAKVGPEVLTHANKAKEKATQWIALA
B27: design_487_778f5c6d-c470-43b8-8f82-464af6177e08_1978_dldesign_0_cycle1_af2pred (protein)
chain: AKEKAIEEITALRELAVKAAEEVGKEEEKEKIKELTEKAIEALDNPEESARLITKAAAIAVEVAPEKAAQIRRLASAAIQAALAT
B28: design_488_244881a1-ba0c-4c08-ad9c-1f64cf93580a_1486_dldesign_0_cycle1_af2pred (protein)
chain: SAAGQLALDTAKTFMQQAKELAKQDPQLALAALQSAKLAADGAIADPATAAQGKALKAEVKAQEAAVKAAAAAAA
B29: design_487_778f5c6d-c470-43b8-8f82-464af6177e08_1544_dldesign_0_cycle1_af2pred (protein)
chain: AALQQANAALKAAQSLVDHVKKNPEFSPESIIKVADVAIELAKQAEEEAAKADPEVAKKAKEAKEEAEKIKKEAA
B30: design_488_244881a1-ba0c-4c08-ad9c-1f64cf93580a_1058_dldesign_0_cycle1_af2pred (protein)
chain: MAEAQALLLETAKEAYEYAKEDPENAEYYLAAATHVLRALSALTTDPAKAIELLEKAIEEAKKTDPEKGEELIKKIEEAKKLVEAAA
B31: design_488_244881a1-ba0c-4c08-ad9c-1f64cf93580a_1373_dldesign_0_cycle1_af2pred (protein)
chain: MTAAQAAAAVASLAQSAVLAAKQDPALAKQAVEAAQSFAIWATTKLGDAALAEAAAKALKDAGKAAPAVAKQAEAAAKAVLDTAKKL
B32: design_488_244881a1-ba0c-4c08-ad9c-1f64cf93580a_931_dldesign_0_cycle1_af2pred (protein)
chain: MKELEEAAKRALELAPPEHRPLMERLVAIARELAKIIGDEEAAAILGEGVLEGARDPERAVDITMAAQGAAIRLAHARQSA
B33: design_487_778f5c6d-c470-43b8-8f82-464af6177e08_1930_dldesign_0_cycle1_af2pred (protein)
chain: AQAAADAAEALSELAIKFSKLAKKISPEAAAYFARAAGYFLRASGILRAGGDAAAAAAALAKGLALFLLGLAILKKVLS
B34: design_488_244881a1-ba0c-4c08-ad9c-1f64cf93580a_1252_dldesign_0_cycle1_af2pred (protein)
chain: DAARRQGAVAFMQQVLESAKNYPEAAPIAQAGLDRVAAAVAAGAPADEVVALARREAAAANKAMIAAAKA
B35: design_487_778f5c6d-c470-43b8-8f82-464af6177e08_1639_dldesign_0_cycle1_af2pred (protein)
chain: GALAVQTARASAAQAVAAVAAAPAEEAPARVAAAEKLLAVLDGIAEAASPEAGAQIRAIVDAARAAIAATAAAKAAA
B36: design_488_244881a1-ba0c-4c08-ad9c-1f64cf93580a_236_dldesign_0_cycle1_af2pred (protein)
chain: PVERAIRLAEGAITFLEGLIVARKDGNAAGAAAYAQAAKTLLEELAKLLPGEIAKEATEAAKLAADPATAEKALALAKKILERIKKE
B37: design_487_778f5c6d-c470-43b8-8f82-464af6177e08_1924_dldesign_0_cycle1_af2pred (protein)
chain: MEKETEELLKKAKELIEKAKELAKEVLKKDPISGRGIQAAVKSAEELLKRGIEGEDSLRYAKQALELAKVALEMAKATLAA
B38: design_487_778f5c6d-c470-43b8-8f82-464af6177e08_1499_dldesign_0_cycle1_af2pred (protein)
chain: DEAELLEAINRAGRETRERLLALGESEAEATRAASAVQVVGYAALTGNAEAEAIGMASLATVGKGRPVAVAAAEEVADRIRAA

Target: CD276, Q5ZPR3
Sequence (Q5ZPR3 whole entry): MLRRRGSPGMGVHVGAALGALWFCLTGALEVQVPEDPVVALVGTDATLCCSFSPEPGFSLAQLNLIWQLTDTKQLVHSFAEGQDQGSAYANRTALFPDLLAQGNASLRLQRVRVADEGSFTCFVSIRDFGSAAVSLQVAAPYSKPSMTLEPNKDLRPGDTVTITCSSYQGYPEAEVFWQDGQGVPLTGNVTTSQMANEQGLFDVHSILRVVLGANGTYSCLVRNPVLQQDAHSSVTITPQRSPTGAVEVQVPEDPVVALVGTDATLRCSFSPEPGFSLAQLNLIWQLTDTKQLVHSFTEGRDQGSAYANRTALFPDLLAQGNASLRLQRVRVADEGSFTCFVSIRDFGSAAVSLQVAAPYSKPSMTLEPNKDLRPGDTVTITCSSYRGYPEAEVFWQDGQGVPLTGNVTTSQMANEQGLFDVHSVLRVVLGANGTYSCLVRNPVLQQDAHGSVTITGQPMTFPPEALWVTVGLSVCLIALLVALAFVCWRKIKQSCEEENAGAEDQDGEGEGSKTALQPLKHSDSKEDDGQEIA

Binding in a display sort, inactive:
B1 not found
B2 not found
B3 not found
B4 not found
B5 not found
B6 not found
B7 not found
B8 not found
B9 not found
B10 not found
B11 not found
B12 not found
B13 not found
B14 not found
B15 not found
B16 not found
B17 not found
B18 not found
B19 not found
B20 not found
B21 not found
B22 not found
B23 not found
B24 not found
B25 not found
B26 not found
B27 not found
B28 not found
B29 not found
B30 not found
B31 not found
B32 not found
B33 not found
B34 not found
B35 not found
B36 not found
B37 not found
B38 not found

From article PMC13494018
